Consider 56 compounds from publication PMC4336329 (PLoS ONE, 2015).

About 14,000 (4.5%) of roughly 310,000 compounds showed an effect of 50% or more. Effects have a minus sign here. Only a selection was taken, and strong results are over-represented in it overall.
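Also: peak tail current of the secondary pulse compared with the same well before compound.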

The target of the assay is human ether-à-go-go-related gene (hERG) potassium channel (human, UniProt Q12809). The experiment in a line: primary screen, population patch clamp on CHO cells stably expressing hERG; higher = less effect of the substance.
human ether-à-go-go-related gene (hERG) potassium channel, sequence (Q12809 whole entry, looked up): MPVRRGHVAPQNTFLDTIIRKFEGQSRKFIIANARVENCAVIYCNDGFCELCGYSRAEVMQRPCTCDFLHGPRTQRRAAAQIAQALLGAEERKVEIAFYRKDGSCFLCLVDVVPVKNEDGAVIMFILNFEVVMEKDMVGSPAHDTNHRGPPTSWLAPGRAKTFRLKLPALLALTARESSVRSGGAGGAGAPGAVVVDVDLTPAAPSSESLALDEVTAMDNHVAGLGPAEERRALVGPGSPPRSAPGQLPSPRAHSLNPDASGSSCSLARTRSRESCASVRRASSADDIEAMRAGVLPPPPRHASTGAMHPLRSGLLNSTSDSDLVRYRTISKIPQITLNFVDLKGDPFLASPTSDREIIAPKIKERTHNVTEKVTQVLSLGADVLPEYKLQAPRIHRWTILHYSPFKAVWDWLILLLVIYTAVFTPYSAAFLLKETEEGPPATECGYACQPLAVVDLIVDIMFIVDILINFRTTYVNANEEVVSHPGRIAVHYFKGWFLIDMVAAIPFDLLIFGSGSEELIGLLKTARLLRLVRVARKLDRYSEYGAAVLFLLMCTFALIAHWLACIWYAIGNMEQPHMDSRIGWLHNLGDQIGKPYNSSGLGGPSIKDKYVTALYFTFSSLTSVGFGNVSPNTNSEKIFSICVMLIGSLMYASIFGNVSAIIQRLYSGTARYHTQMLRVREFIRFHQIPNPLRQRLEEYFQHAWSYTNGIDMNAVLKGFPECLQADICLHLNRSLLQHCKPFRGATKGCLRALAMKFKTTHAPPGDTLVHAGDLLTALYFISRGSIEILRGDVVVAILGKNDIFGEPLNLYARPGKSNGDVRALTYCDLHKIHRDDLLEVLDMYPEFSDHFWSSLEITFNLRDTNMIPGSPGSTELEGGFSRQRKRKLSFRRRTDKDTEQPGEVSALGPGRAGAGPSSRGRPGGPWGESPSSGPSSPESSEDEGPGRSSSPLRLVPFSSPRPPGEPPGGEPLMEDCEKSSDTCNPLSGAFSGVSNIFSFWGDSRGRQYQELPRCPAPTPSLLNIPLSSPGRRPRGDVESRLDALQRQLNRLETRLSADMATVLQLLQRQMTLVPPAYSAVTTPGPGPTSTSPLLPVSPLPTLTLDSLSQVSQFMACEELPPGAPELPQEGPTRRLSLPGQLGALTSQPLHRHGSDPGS
With `O=C(NCCO)/C(=C\c1ccc(Br)cc1)NC(=O)c1cccs1`, the “hERG current change (%, negative = inhibition) at 10uM” value is -3.91%.
As to `C/C(=N/OCC(=O)NCCCCCCNC(=O)CO/N=C(/C)c1cccs1)c1cccs1`, the “hERG current change (%, negative = inhibition) at 10uM” value is recorded as -20.8%.
The same measure for `O=C1c2ccccc2S(=O)(=O)c2cc(C(=O)N3CCN(c4ccc(Cl)cn4)CC3)ccc21`: -33.1%.
In the case of `COc1cc2nc(N(CCCN(C)C)C(=O)c3ccc(S(=O)(=O)N(C)C4CCCCC4)cc3)sc2cc1OC.Cl`, the “hERG current change (%, negative = inhibition) at 10uM” value is given as -51.6%.
Turning to `CCOc1ccccc1CN1CCN(C2CCSCC2)CC1CCO` (centres unmarked), the “hERG current change (%, negative = inhibition) at 10uM” value was determined as -25.9%.
The same measure for `O=C(Cn1cc2c(n1)CCCC2)NC1CCN(Cc2ccccc2)CC1`: -8.32%.
The same measure for `COc1nc2ccccc2nc1N1CCN(c2ccc(F)cc2)CC1`: 17.5%; for `C=COCCn1c(=N)n(CCC)c2ccccc21.Cl`: -28.3%.
With `O=C(c1ccco1)N1CCN(Cc2csc(-c3ccccc3Cl)n2)CC1`, the “hERG current change (%, negative = inhibition) at 10uM” value was -64.9%.
The same measure for `NC(=O)c1ccccc1NC(=O)Nc1cccc(Cl)c1`: -8.62%; for `COc1cc(C(C)=O)ccc1OC(=O)c1cc2cccc(OC)c2oc1=O`: 2.53%.
Turning to `Cc1ccc2oc(=O)c3cnn(CC(=O)NC4CCCCC4C)c3c2c1` (centres unmarked), the “hERG current change (%, negative = inhibition) at 10uM” value is 8.43%.
As to `CC1CCCN(C(=O)Cn2c3ccccc3c3nc4n(c(=O)c32)CCS4)C1` (centres unmarked), the “hERG current change (%, negative = inhibition) at 10uM” value worked out at -3.59%.
`CC1(C)Cc2c(C#N)c(N3CCN(C(=O)c4ccco4)CC3)nc(Cc3ccccc3)c2CO1`: the “hERG current change (%, negative = inhibition) at 10uM” value turned out to be -25.3%.
For `CCN(CC(=O)NCc1ccco1)S(=O)(=O)c1ccc(OC)cc1`, the “hERG current change (%, negative = inhibition) at 10uM” value is given as 3.31%.
In the case of `O=C(CN1CCOCC1)Nc1ccc2c(c1)OCCO2.O=C(O)C(=O)O`, the “hERG current change (%, negative = inhibition) at 10uM” value is given as 15%.
In the case of `Cc1ccc(-c2nc(CSCC(=O)NCCN3CCN(Cc4ccccc4)CC3)c(C)o2)cc1` it was -65.2%; in that of `CN1CCN(/C=C2\SC(=S)NC2=O)CC1`, 11.6%.
As to `COc1ccc(N2CCN(C(=O)c3cc([N+](=O)[O-])ccc3N3CCN(CCO)CC3)CC2)cc1`, the “hERG current change (%, negative = inhibition) at 10uM” value was found to be -24.6%.
In the case of `CC(=O)c1c(C(C)=O)c(C)n(C(c2ccccc2)c2ccccc2)c1C`, the “hERG current change (%, negative = inhibition) at 10uM” value worked out at -9.83%.
On to `COc1ccc(NC(=O)COC(=O)C2CC2)c(OC)c1`, for which the “hERG current change (%, negative = inhibition) at 10uM” value is -0.146%.
`CCCc1[nH]nc2c1C1(C(=O)N(CC)c3ccccc31)C(C#N)=C(N)O2` (centres unmarked): the “hERG current change (%, negative = inhibition) at 10uM” value is -6.38%.
Turning to `CC1=C(C(=O)OCc2ccccc2)C(c2cccc3ccccc23)NC(=O)N1CCCC(=O)O` (centres unmarked), the “hERG current change (%, negative = inhibition) at 10uM” value is on record as 20.8%.
With `CCOC(=O)Cc1csc(NC(=O)c2ccc(S(=O)(=O)N(CCOC)CCOC)cc2)n1`, the “hERG current change (%, negative = inhibition) at 10uM” value is given as -1.25%.
On to `CCOc1cc(C(=S)N2CCCCC2)ccc1OCC(=O)NCc1ccccc1`, for which the “hERG current change (%, negative = inhibition) at 10uM” value is on record as -31.2%.
Take `CCCN(C(=O)C(C)Oc1cccc(Cl)c1)c1c(N)n(Cc2ccccc2)c(=O)[nH]c1=O` (centres unmarked): the “hERG current change (%, negative = inhibition) at 10uM” value is listed as 1.41%.
`CC(C)(CN1CCNCC1)NS(=O)(=O)c1ccc(Cl)cc1`: the “hERG current change (%, negative = inhibition) at 10uM” value is reported as -60.3%.
In the case of `C=CCNc1nc(NCCN2CCOCC2)nc(N2CCOCC2)n1` it was 18.6%; in that of `O=C(CCc1ccc(S(=O)(=O)N2CCOCC2)cc1)N1CCc2ccccc2C1`, -14.5%; in that of `COc1ccc(N2CCc3c(C)nc4c(OC)cc(OC)cc4c32)cc1`, -75%.
The same measure for `COc1ccc(C2C(C#N)=C(N)N(N(C)C)C3=C2C(=O)CCC3)cc1` (centres unmarked): 9.88%.
On to `O=C(C1CCC(=O)N(C2CCCCCC2)C1)N1CCN(c2ccccc2Cl)CC1` (centres unmarked), for which the “hERG current change (%, negative = inhibition) at 10uM” value worked out at -42.9%.
Turning to `Cc1cc(C)c(C)c(OCCNCc2ccccc2)c1.O=C(O)C(=O)O`, the “hERG current change (%, negative = inhibition) at 10uM” value came out at -5.47%.
Take `COc1ccc(CCNC(=O)C2CC(c3ccc([N+](=O)[O-])cc3)=NO2)cc1` (centres unmarked): the “hERG current change (%, negative = inhibition) at 10uM” value is -61.6%.
In the case of `Cc1ccc(NC(=O)/C(=C\c2cccc([N+](=O)[O-])c2)NC(=O)c2cccs2)cc1`, the “hERG current change (%, negative = inhibition) at 10uM” value is recorded as -1.85%.
The same measure for `O=C(c1cccnc1)N1N=C(c2cccs2)CC1c1ccc(F)cc1` (centres unmarked): -34.7%; for `CCN(CC)c1ccc(NC(=O)CSc2nnc(N)s2)cc1C`: 2.78%; for `CCOC(=O)C1CCN(Cc2ccc(F)cc2F)CC1`: 6.65%.
With `CCOC(=O)c1nnn(-c2nonc2-c2ccccc2)c1C`, the “hERG current change (%, negative = inhibition) at 10uM” value was -25.2%.
With `CC(=O)c1cccc(NC(=O)CCn2c(=S)oc3ccccc32)c1`, the “hERG current change (%, negative = inhibition) at 10uM” value is given as 9.8%.
In the case of `CCCCOc1cc(CC2CNC(=O)N2)ccc1OC` (centres unmarked) it was -2.83%; in that of `O=C(CNc1ccc(Br)cc1)NNC1=NCCC1`, 1.72%.
With `O=C(/C=C/c1ccc(O)c(O)c1)NC(=O)c1ccccc1O`, the “hERG current change (%, negative = inhibition) at 10uM” value is on record as 6.74%.
Consider `Cc1cc(C)n2nc(SCC(=O)NC(=O)c3ccccc3Cl)nc2n1`, for which the “hERG current change (%, negative = inhibition) at 10uM” value turned out to be 0.516%.
In the case of `CCCCCCc1ccc(N2C[C@H](CCCCC)[C@@H](CC(=O)NCc3ccc(OC)cc3)C2=O)cc1`, the “hERG current change (%, negative = inhibition) at 10uM” value is -16.6%.
Regarding `COc1ccc(C2c3c(ccc4ccccc34)Oc3ncn4nc(Cc5ccccc5)nc4c32)cc1OC` (centres unmarked), the “hERG current change (%, negative = inhibition) at 10uM” value is listed as -7.49%.
For `O=C(N/N=C/c1ccc(OC(=O)c2ccc3c(c2)OCO3)cc1)c1cncc(Br)c1`, the “hERG current change (%, negative = inhibition) at 10uM” value is 10.8%.
As for `CC(=O)Nc1ccc(NC(=O)C2CCCN(C(=O)c3ccc(Cl)cc3)C2)cc1` (centres unmarked), the “hERG current change (%, negative = inhibition) at 10uM” value is reported as 6.47%.
Consider `O=C1CC[C@H](O)CCN1[C@H](CSc1ccc(Br)cc1)Cc1ccccc1`, for which the “hERG current change (%, negative = inhibition) at 10uM” value was -24.3%.
Turning to `O=C1CCN(CCc2ccccc2)CCN1[C@H](COc1ccccc1)c1ccccc1`, the “hERG current change (%, negative = inhibition) at 10uM” value is -75.9%.
For the compound `O=S(=O)(Nc1ccc2c(c1)OCCO2)c1c(F)cccc1F`, the “hERG current change (%, negative = inhibition) at 10uM” value was found to be 3.4%.
For `CC(C)CCNC(=O)CCn1nc(-c2ccccc2)ccc1=O`, the “hERG current change (%, negative = inhibition) at 10uM” value is recorded as -46.8%.
In the case of `CCN(CC)CCCN(C(=O)c1ccco1)c1nc(-c2ccc(C)cc2)cs1.Cl` it was -84.1%; in that of `Cc1ccc(S(=O)(=O)N(C)C)cc1NC(=O)COC(=O)CC1CCCC1`, -74.2%.
In the case of `CCN1/C(=C2/SC(=S)N(C)C2=O)C=Cc2cc(C)ccc21` it was -1.96%; in that of `CCc1ccc(Nc2n[n+](-c3ccccc3)c(-c3ccc(OC)c(Br)c3)s2)cc1.[Cl-]`, -44%.
